From PubChem BioAssay (NCI)
About 83,000 compounds went through this panel and 20% of them were active in at least one assay; those are over-represented in the sample as a whole.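 Single-dose data. Exposure time 48 hours. Values below 10 considered active.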 A number with no mark means an inactive call. Activity calls are given as the source filed them.

These compounds were tested on A498 renal (assay: NCI-60 one-dose screen, 48 h (100 = growth as untreated, 0 = no growth, -100 = all killed)). Conditions: 10 µM unless noted.
Compound CCOC(=O)C1OC1(c1ccccc1)c1ccccc1 (centres undefined) has a growth of 106%. For CCN1CCN(C(=O)[C@@]2(C)CC[C@]3(C)CC[C@]4(C)C(=CC(=O)[C@@H]5[C@@]6(C)CC[C@H](OCCC#N)C(C)(C)[C@@H]6CC[C@]54C)[C@@H]3C2)CC1, the growth was 101%. In the case of O=S(=O)(NCCNc1cc(-c2cn(-c3ccccc3)nc2-c2cccc(O)c2)ccn1)c1cccc(F)c1, the growth is reported as 57.4%. N#CC1=C(N)Oc2ccc3ccccc3c2C1c1ccccc1 (centres undefined) showed a growth of 21.5%. In the case of COc1ccc(-c2cc(=O)oc3ccc(Cl)cc23)cc1F, the growth is reported as 2.69% (active).

What follows are compounds tested on CCRF-CEM leukemia in the same assay as above. Conditions: 10 µM unless noted.
COC(=O)[C@]12CC[C@@H](C)[C@H](C)[C@@H]1C1=CC[C@@H]3[C@@]4(C)C[C@@H](OC(C)=O)[C@H](O)[C@@](C)(COC(C)=O)[C@@H]4[C@H](O)C[C@@]3(C)[C@]1(C)CC2 was tested, and the growth was -54.3% (active). In the case of N#Cc1c(-c2ccco2)nc2c(c(-c3ccccc3)nn2-c2ccccc2)c1-c1ccc(O)cc1, the growth is reported as 41.5%. CC(=O)c1c(C)[nH]c(-c2nc3ccc(N4CCN(C)CC4)cc3[nH]2)c1-c1ccc2c(c1)OCCO2 showed a growth of 50.3%. COc1ccc(C(=O)c2ccc(C)cc2)c(OC)c1OC was tested, and the growth was 89%. C[C@H]1OC(=O)/C=C/[C@@H](O)[C@@H](O)CCCCCCCC[C@@H]1O gave a growth of 62.4%. For COc1ccccc1-n1cnc(N)c1C(=O)c1cc(OC)c(OC)c(OC)c1, the growth was 24.2%. In the case of COc1ccc(/C=C(\C#N)c2cc3ccccc3n2S(C)(=O)=O)cc1, the growth is reported as 86%. Cc1cccc2c1NC(=O)[C@@]21[C@H](C(=O)c2ccccc2)[C@]2(C(=O)Nc3ccccc32)[C@H]2CCCN21 was tested, and the growth was 5.86% [100 µM] (active). N=c1ccc2nc3c(cc(N)c4ccccc43)oc-2c1 was tested, and the growth was -24.9% (active). Compound COc1cccc(-c2nn(-c3ccccc3)cc2-c2ccnc(NCCCNS(=O)(=O)c3ccc(Br)cc3)c2)c1 has a growth of 32.1%. Cc1ccc(-c2nn(Cc3cn(-c4cc(C)nc5ccccc45)nn3)c3ncnc(N)c23)cc1 showed a growth of 63.1%. In the case of COc1ccc2c(c1)c1nc3cc(C)c(C)cc3nc1n2CCN(C)C, the growth is reported as 6.67% (active). Work on CC(=O)n1c(/C(C#N)=C/c2ccc(N(C)C)cc2)cc2ccccc21 yielded a growth of 21.1%. Work on C[C@H]1[C@H]2C3=CC[C@@H]4[C@@]5(C)C/C(=C/c6ccco6)C(=O)C(C)(C)[C@@H]5CC[C@@]4(C)[C@]3(C)CC[C@@]2(C(=O)N2CCOCC2)CC[C@@H]1C yielded a growth of 14.2%. With Fc1ccc(Nc2ccc3c(OCCCN4CCOCC4)cccc3n2)cc1F the growth was 69.4%. COc1cccc(-c2nn(-c3ccccc3)cc2-c2ccnc(NCCNS(=O)(=O)c3ccc(C(F)(F)F)cc3)c2)c1 was tested, and the growth was 8.23% (active). Cn1cnc2c1c(=O)n(CCC(=O)Nc1ccc(F)cc1)c(=O)n2C was tested, and the growth was 99.5%. With COCCNC1=C(Cl)C(=O)c2ccccc2C1=O the growth was 99.7%. In the case of CCCCn1c(-c2ccc(O)cc2)cn2c3c(=O)[nH]c(=O)n(C)c3nc12, the growth is reported as 80%. Work on Cc1ccc(N(CC(=O)Nc2ccc(S(=O)(=O)NC3CCN(C)CC3)cc2)S(=O)(=O)c2ccc(Cl)cc2)cc1 yielded a growth of 20.9%. CC(=O)OC[C@]12CC[C@@H](/C(C)=N/O)[C@@H]1[C@H]1CC[C@@H]3[C@@]4(C)CCCNC(C)(C)[C@@H]4CC[C@@]3(C)[C@]1(C)CC2 showed a growth of 52.1%. With Clc1ccc(Cn2cc(-c3nc4ccc(Br)nc4n3Cc3ccc(Cl)cc3)c3cccnc32)cc1 the growth was 78.6%. Work on CN1CCN(CCOc2ccc(-c3cnc4c(-c5cccc(F)c5)cnn4c3)cc2)CC1 yielded a growth of 20.9%. In the case of CN1CCN(c2nc(-c3csc(-c4cccs4)n3)cc3ccccc23)CC1, the growth is reported as 30.7%. For CCN(CC)CCCCCCNc1ccnc2cc(Cl)ccc12, the growth was 113%. For CCCCCCCC(=O)SCC/C=C/[C@@H]1CC(=O)NCc2cccc(n2)CN(Cc2ccc(Cl)cc2)CC(=O)N[C@@H](C(C)C)C(=O)O1, the growth was 7.54% (active). With c1cc(N2CCCC2)c2nc(-c3[nH]ncc3Nc3ncnc4[nH]ccc34)[nH]c2c1 the growth was 1.97% (active). With COc1ccc(C2=NN(c3nc(-c4ccc(OC)cc4)c(C#N)c(=O)n3C)C(=O)CC2)cc1 the growth was 91%. For Cc1ccc(S(=O)(=O)Nc2ccc(-c3cc(-c4cccc(F)c4)c(C#N)c(N)n3)cc2)cc1, the growth was 7.69% (active). CC(C)(C)c1ccc(OCCCCCCCN2CCNCC2)cc1 showed a growth of 17.8%. Work on COC(=O)CNc1nc(N(C)O)nc(N(C)O)n1 yielded a growth of 15.5%. For COc1cc2ncnc(Nc3ccc(Oc4ccnc(C)c4)c(C)c3)c2cc1NC(=O)CC1CCSS1 (centres undefined), the growth was -30.8% (active). C=C(C)[C@@H]1CC[C@]2(C)[C@H](CC[C@@H]3[C@H]4[C@H]5OC[C@@]4(CCC5(C)C)CC[C@]32C)[C@@]1(C)CCCN gave a growth of 51.8%. For c1ccc(-c2nc(Nc3ccc(-c4nc5ccccc5[nH]4)cc3)nc(N3CCOCC3)n2)cc1, the growth was -15.7% (active). With CCOC(=O)C1OC1(c1ccccc1)c1ccccc1 (centres undefined) the growth was 100%. In the case of CCN1CCN(C(=O)[C@@]2(C)CC[C@]3(C)CC[C@]4(C)C(=CC(=O)[C@@H]5[C@@]6(C)CC[C@H](OCCC#N)C(C)(C)[C@@H]6CC[C@]54C)[C@@H]3C2)CC1, the growth is reported as 63.4%. O=S(=O)(NCCNc1cc(-c2cn(-c3ccccc3)nc2-c2cccc(O)c2)ccn1)c1cccc(F)c1 was tested, and the growth was 18.7%. Compound N#CC1=C(N)Oc2ccc3ccccc3c2C1c1ccccc1 (centres undefined) has a growth of 20.7%. For COc1ccc(-c2cc(=O)oc3ccc(Cl)cc23)cc1F, the growth was 11.8%.
